Laboratory results: PubChem BioAssay (EPA / NIEHS)
Inconclusive results are not listed. The source made the active and inactive calls. The calls were made as follows: active = hit-call score of the fitted dose curve at least 0.9, where 1 is the maximum; inconclusive = response in the unintended direction; inactive = score below 0.9.

Experiments:
[1] = target: human Peroxisome Proliferator-activated Receptor alpha (PPARa), PPARA (gene 5465) (UniProt Q07869); assay: ATG_PPARa_TRANS: Attagene TRANS-FACTORIAL HepG2 Assay for human Peroxisome Proliferator-activated Receptor alpha (PPARa) (AID 2283001)
Method in brief: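 HepG2 cells transiently transfected with multiplexed GAL4-UAS reporter units and chimeric NR-Gal4 constructs were dosed for 24 h. Reporter mRNA was measured by RT-PCR with fluorescent labelling and capillary electrophoresis; gain of signal fitted against DMSO.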

[2] = target: human Peroxisome Proliferator-activated Receptor delta (PPARd), PPARD (gene 5467) (UniProt Q03181); assay: ATG_PPARd_TRANS: Attagene TRANS-FACTORIAL HepG2 Assay for human Peroxisome Proliferator-activated Receptor delta (PPARd) (AID 2283002)
Method in brief: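 Measured quantity: GAL4-UAS reporter transcript induction in HepG2 after 24 h chemical dosing, with NR-Gal4 chimeras supplied by transient transfection. Detection by RT-PCR and capillary electrophoresis; upward fit against DMSO.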

[3] = target: Peroxisome proliferator-activated receptor gamma (Homo sapiens) (UniProt P37231); assay: ATG_PPARg_TRANS: Attagene TRANS-FACTORIAL HepG2 Assay for human Peroxisome Proliferator-activated Receptor-gamma (PPARg) (AID 2283007)
Method in brief: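 Human hepatoma HepG2, transient MRTU transfection, 24 h treatment. mRNA reporter signal by RT-PCR plus capillary electrophoresis, fluorescence detection; fitted for increase over DMSO negative control.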

[4] = target: Nuclear receptor subfamily 1 group I member 2 (Homo sapiens) (UniProt O75469); assay: ATG_PXR_TRANS: Attagene TRANS-FACTORIAL HepG2 Assay for human Pregnane X Receptor (PXR) (AID 2283008)
Method in brief: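 Read-out is fluorescence of labelled reporter cDNA fragments separated by capillary electrophoresis after RT-PCR and HpaI digestion. Source: HepG2 cells carrying PXR-GAL4/UAS reporter constructs, treated 24 h; activity fitted upward relative to DMSO.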

[5] = target: human RAR-related Orphan Receptor beta (RORb), RORB (gene 6096) (UniProt Q92753); assay: ATG_RORb_TRANS: Attagene TRANS-FACTORIAL HepG2 Assay for human RAR-related Orphan Receptor beta (RORb) (AID 2283010)
Method in brief: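 HepG2 cells were transiently transfected with multiplexed GAL4-UAS reporter units expressing chimeric nuclear receptor–GAL4 proteins, then dosed for 24 h. Reporter mRNA was quantified by RT-PCR with fluorescent labelling and capillary electrophoresis; gain of signal was fitted relative to DMSO.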

[6] = target: human Retinoid X Receptor beta (RXRb), RXRB (gene 6257) (UniProt P28702); assay: ATG_RXRb_TRANS: Attagene TRANS-FACTORIAL HepG2 Assay for human Retinoid X Receptor beta (RXRb) (AID 2283013)
Method in brief: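 HepG2 cells transiently transfected with multiplexed reporter units driven by GAL4-UAS and exogenous chimeric NR-Gal4 proteins; treated 24 h. Reporter mRNA measured by RT-PCR, 6-FAM labelling and capillary electrophoresis; gain-of-signal fitted versus DMSO baseline.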

[7] = target: human Thyroid Receptor alpha (THRa1), THRA (gene 7067) (UniProt P10827); assay: ATG_THRa1_TRANS: Attagene TRANS-FACTORIAL HepG2 Assay for human Thyroid Receptor alpha (THRa1) (AID 2283014)
Method in brief: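 HepG2 cells transiently transfected with multiplexed GAL4-UAS reporter units for exogenous chimeric THRa1-Gal4; reporter mRNA measured 24 h after dosing by RT-PCR, 6-FAM labelling, HpaI digestion and capillary electrophoresis. Gain-of-signal fitted versus DMSO baseline.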

[8] = target: human Retinoic Acid Receptor beta (RARb), RARB (gene 5915) (UniProt P10826); assay: ATG_RARb_TRANS: Attagene TRANS-FACTORIAL HepG2 Assay for human Retinoic Acid Receptor beta (AID 2283004)
Method in brief: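 HepG2 cells transiently transfected with multiplexed GAL4-UAS reporter units expressing chimeric NR–Gal4 fusions; 24 h compound exposure. Reporter mRNA quantified by RT-PCR, 6-FAM labelling, HpaI digestion and capillary electrophoresis; gain-of-signal fitted against DMSO baseline.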

[9] = target: Retinoic acid receptor alpha (Homo sapiens) (UniProt P10276); assay: ATG_RARa_TRANS: Attagene TRANS-FACTORIAL HepG2 Assay for human Retinoic Acid Receptor alpha (RARa) (AID 2283005)
Method in brief: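 HepG2 cells transiently transfected with multiple reporter units expressing chimeric RARα-GAL4 fusion, with GAL4-UAS-driven reporters. After 24 h compound exposure, reporter mRNA induction quantified by RT-PCR and capillary electrophoresis with fluorescent labeling; gain-of-signal fitted relative to DMSO control.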

[10] = target: human Retinoic Acid Receptor gamma (RARg), RARG (gene 5916) (UniProt P13631); assay: ATG_RARg_TRANS: Attagene TRANS-FACTORIAL HepG2 Assay for human Retinoic Acid Receptor gamma (RARg) (AID 2283009)
Method in brief: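 HepG2 cells transiently transfected with multiplexed reporter units expressing chimeric RARg-GAL4 and GAL4-UAS-driven reporters; 24 h compound exposure. Reporter mRNA quantified by RT-PCR with fluorescent labelling and capillary electrophoresis; gain-of-signal fitted relative to DMSO baseline.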

[11] = target: human RAR-related Orphan Receptor gamma (RORg), RORC (gene 6097) (UniProt P51449); assay: ATG_RORg_TRANS: Attagene TRANS-FACTORIAL HepG2 Assay for human RAR-related Orphan Receptor gamma (RORg) (AID 2283011)
Method in brief: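 Readout: reporter transcript induction (RT-PCR, fluorescent primer extension, capillary electrophoresis) after 24 h compound exposure of transiently transfected HepG2 cells carrying a RORg-Gal4 chimera and GAL4-UAS reporters; DMSO served as baseline, with increasing signal fitted.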

[12] = target: Retinoic acid receptor RXR-alpha (Homo sapiens) (UniProt P19793); assay: ATG_RXRa_TRANS: Attagene TRANS-FACTORIAL HepG2 Assay for human Retinoid X Receptor alpha (RXRa) (AID 2283012)
Method in brief: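 HepG2 cells transiently transfected with multiplexed GAL4-UAS reporter units and chimeric NR-GAL4 fusions, dosed 24 h. Reporter mRNA measured by RT-PCR, FAM labelling, HpaI digestion and capillary electrophoresis; gain-of-signal fitted relative to DMSO baseline.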

Measured: AC50

Sequence of human Retinoid X Receptor beta (RXRb), RXRB (gene 6257) (P28702 whole entry, looked up, the tested form may be a part): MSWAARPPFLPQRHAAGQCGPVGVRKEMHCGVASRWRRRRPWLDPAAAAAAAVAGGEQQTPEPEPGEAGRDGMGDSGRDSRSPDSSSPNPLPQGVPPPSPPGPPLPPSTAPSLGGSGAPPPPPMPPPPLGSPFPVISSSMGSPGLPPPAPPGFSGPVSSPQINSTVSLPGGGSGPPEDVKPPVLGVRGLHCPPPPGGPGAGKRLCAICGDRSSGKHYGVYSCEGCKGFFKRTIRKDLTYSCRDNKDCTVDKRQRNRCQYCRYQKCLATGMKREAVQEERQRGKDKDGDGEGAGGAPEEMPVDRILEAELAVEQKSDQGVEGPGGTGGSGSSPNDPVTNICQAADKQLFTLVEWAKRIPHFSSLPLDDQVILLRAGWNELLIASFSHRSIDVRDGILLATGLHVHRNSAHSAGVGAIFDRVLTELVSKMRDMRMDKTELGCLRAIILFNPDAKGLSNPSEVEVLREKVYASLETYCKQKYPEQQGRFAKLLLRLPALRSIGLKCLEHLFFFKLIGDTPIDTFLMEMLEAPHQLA
Sequence of Peroxisome proliferator-activated receptor gamma (Homo sapiens) (P37231 whole entry, looked up): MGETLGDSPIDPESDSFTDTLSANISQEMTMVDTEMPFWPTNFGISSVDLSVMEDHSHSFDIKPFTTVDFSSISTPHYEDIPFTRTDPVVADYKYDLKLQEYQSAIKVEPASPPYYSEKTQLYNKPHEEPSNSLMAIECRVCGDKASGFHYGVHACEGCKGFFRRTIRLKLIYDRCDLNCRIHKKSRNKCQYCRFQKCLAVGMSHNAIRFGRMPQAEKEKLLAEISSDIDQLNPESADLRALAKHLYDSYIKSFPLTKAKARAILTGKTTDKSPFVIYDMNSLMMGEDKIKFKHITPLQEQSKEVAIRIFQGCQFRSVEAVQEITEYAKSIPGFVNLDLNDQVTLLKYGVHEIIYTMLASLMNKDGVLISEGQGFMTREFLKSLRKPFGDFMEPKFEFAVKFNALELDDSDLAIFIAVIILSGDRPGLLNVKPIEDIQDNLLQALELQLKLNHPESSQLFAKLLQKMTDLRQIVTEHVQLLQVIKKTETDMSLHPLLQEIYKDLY
Sequence of human Peroxisome Proliferator-activated Receptor delta (PPARd), PPARD (gene 5467) (Q03181 whole entry, looked up, the tested form may be a part): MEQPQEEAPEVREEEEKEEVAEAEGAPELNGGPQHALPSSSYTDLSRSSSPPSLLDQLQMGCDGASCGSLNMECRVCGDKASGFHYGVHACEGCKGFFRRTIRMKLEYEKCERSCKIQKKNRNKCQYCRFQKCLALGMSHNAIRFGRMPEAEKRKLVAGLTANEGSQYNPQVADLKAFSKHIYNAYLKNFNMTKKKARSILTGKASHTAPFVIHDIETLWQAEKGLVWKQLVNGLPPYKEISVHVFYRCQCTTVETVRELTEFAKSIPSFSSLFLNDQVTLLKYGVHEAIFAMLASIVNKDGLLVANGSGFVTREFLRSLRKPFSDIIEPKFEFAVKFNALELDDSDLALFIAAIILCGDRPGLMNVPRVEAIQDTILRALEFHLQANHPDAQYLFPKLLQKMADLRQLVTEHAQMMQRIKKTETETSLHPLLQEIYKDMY
Sequence of human RAR-related Orphan Receptor gamma (RORg), RORC (gene 6097) (P51449 whole entry, looked up, the tested form may be a part): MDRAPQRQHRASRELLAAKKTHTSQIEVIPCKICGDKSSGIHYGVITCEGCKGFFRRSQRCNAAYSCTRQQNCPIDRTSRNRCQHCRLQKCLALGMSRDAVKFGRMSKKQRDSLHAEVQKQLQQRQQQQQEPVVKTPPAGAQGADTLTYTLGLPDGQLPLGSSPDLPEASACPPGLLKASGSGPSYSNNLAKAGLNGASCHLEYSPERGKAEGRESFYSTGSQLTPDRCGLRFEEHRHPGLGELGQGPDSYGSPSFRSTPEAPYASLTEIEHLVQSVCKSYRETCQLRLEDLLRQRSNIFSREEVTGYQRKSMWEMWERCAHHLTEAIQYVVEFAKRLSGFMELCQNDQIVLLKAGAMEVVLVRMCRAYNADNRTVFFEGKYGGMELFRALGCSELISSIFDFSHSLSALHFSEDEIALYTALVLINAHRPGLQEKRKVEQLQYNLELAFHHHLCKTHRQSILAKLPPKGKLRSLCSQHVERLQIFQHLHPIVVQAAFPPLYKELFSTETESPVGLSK
Sequence of human Peroxisome Proliferator-activated Receptor alpha (PPARa), PPARA (gene 5465) (Q07869 whole entry, looked up, the tested form may be a part): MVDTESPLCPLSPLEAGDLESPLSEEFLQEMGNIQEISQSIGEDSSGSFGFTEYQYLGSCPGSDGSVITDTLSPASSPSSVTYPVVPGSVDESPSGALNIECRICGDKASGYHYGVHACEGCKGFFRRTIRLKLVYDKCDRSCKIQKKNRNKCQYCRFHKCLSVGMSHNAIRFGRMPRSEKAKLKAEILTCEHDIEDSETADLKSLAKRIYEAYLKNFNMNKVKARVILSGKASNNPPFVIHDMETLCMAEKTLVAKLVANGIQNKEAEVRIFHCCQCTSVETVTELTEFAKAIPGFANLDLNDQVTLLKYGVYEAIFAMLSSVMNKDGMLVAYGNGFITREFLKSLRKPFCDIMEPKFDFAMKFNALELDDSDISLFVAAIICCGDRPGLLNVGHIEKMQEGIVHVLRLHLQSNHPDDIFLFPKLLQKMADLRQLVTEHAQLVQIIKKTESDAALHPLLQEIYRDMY
Sequence of human Thyroid Receptor alpha (THRa1), THRA (gene 7067) (P10827 whole entry, looked up, the tested form may be a part): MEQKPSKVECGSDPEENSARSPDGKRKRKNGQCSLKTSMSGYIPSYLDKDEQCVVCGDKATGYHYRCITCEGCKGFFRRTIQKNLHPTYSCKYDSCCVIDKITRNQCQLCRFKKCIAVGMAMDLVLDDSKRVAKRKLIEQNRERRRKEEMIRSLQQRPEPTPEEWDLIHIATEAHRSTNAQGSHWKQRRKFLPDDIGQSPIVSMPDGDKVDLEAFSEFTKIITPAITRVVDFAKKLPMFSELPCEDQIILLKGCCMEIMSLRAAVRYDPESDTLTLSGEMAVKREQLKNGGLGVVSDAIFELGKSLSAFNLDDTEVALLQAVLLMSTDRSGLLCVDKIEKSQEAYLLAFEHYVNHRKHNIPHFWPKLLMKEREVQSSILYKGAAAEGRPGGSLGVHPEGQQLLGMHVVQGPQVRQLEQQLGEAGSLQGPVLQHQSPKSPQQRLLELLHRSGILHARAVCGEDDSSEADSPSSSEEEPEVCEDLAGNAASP
Sequence of Nuclear receptor subfamily 1 group I member 2 (Homo sapiens) (O75469 whole entry, looked up, the tested form may be a part): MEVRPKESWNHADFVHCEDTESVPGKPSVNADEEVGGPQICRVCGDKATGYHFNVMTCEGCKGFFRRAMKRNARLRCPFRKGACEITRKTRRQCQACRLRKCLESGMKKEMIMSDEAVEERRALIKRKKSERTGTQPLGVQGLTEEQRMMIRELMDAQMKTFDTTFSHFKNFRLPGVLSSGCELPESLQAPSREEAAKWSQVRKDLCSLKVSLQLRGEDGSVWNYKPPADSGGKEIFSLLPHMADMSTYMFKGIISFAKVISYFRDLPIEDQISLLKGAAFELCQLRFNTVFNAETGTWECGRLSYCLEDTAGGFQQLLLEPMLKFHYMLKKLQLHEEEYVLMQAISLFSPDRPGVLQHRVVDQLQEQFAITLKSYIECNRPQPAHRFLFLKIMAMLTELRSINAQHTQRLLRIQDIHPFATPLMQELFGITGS
Sequence of human RAR-related Orphan Receptor beta (RORb), RORB (gene 6096) (Q92753 whole entry, looked up, the tested form may be a part): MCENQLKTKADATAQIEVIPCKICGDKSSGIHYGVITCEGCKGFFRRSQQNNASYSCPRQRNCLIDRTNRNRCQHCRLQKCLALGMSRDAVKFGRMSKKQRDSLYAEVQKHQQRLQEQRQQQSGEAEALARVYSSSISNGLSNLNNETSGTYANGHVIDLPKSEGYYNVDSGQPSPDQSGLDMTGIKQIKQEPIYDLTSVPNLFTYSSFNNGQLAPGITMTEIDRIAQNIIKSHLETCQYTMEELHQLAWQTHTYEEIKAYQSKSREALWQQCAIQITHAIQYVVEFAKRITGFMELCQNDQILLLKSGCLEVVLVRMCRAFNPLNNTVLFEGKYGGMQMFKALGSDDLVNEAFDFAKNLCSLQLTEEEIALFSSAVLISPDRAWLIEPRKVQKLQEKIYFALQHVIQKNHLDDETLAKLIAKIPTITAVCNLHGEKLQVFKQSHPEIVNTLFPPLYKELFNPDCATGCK
Sequence of Retinoic acid receptor RXR-alpha (Homo sapiens) (P19793 whole entry, looked up, the tested form may be a part): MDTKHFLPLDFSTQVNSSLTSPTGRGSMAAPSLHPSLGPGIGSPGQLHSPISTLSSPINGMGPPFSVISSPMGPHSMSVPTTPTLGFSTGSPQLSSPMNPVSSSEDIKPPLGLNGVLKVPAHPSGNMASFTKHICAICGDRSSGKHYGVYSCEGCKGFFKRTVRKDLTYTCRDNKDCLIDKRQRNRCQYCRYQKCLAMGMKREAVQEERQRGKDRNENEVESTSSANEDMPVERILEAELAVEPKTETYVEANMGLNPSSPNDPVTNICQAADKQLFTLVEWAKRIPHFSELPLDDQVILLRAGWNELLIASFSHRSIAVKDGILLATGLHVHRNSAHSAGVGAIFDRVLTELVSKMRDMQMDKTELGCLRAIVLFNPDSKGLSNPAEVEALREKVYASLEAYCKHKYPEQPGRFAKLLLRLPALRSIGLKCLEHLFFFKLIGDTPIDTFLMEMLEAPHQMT
Sequence of human Retinoic Acid Receptor gamma (RARg), RARG (gene 5916) (P13631 whole entry, looked up, the tested form may be a part): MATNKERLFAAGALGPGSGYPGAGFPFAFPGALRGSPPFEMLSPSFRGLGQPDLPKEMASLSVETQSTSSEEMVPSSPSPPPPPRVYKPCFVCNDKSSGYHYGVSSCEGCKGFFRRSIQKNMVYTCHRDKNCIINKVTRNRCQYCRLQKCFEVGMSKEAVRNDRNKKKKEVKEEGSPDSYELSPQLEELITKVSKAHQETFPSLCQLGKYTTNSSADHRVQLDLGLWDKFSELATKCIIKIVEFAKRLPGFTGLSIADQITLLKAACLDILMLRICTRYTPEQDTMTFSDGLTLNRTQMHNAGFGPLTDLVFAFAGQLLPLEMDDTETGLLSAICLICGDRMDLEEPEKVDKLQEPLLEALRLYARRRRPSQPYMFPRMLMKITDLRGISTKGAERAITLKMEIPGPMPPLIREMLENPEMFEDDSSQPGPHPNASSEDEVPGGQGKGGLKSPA

CCCCCCCCCCCCN(CCCCCCCCCCCC)CCCCCCCCCCCC
inactive: [1] | [2] | [3] | [4] | [5] | [6] | [7]

O=C(O)CN(CCN(CC(=O)O)CC(=O)O)CCN(CC(=O)O)CC(=O)O
inactive: [1] | [2] | [8] | [9] | [3] | [10] | [11] | [12]

CCCCNC(=O)NS(=O)(=O)c1ccc(C)cc1
inactive: [1] | [2] | [3] | [4] | [5] | [12] | [6] | [7]

O=C[C@@H](O)[C@H](O)[C@H](O)CO
inactive: [1] | [2] | [3] | [10] | [5] | [12] | [7]

Cc1ccc(C(=O)c2cc(O)c(O)c([N+](=O)[O-])c2)cc1
inactive: [1] | [2] | [4] | [12] | [6] | [7]
active: [3] 17.5 µM

CC(C)c1cccc(O)c1
inactive: [1] | [2] | [3] | [4] | [7]

Clc1ccc(Cl)c(Cl)c1Cl
active: [6] 63.4 µM
inactive: [1] | [2] | [4] | [11] | [12] | [7]

C[C@H]1C[C@H]2[C@@H]3CCC4=CC(=O)C=C[C@]4(C)[C@@]3(F)[C@@H](O)C[C@]2(C)[C@@]1(O)C(=O)COP(=O)(O)O
inactive: [1] | [2] | [3] | [4] | [6]

CC(C)(C)C(=O)c1ccccc1
inactive: [1] | [2] | [4] | [5] | [11] | [6] | [7]

O=Cc1ccc(Cl)c([N+](=O)[O-])c1
active: [3] 100 µM
inactive: [1] | [2] | [11] | [12] | [7]

CCCCCCCCC
inactive: [1] | [2] | [3] | [7]

CC1=CCC(O)(C(C)C)CC1 (stereo not drawn)
inactive: [1] | [2] | [4] | [11] | [12] | [7]

CN(C)CCOCCN(C)C
inactive: [1] | [2] | [4]

CCC/C=C/C=O
inactive: [1] | [2] | [4] | [12]
active: [3] 27.7 µM

O=C(Oc1ccccc1)c1ccc(O)cc1
inactive: [1] | [2] | [4] | [5] | [12] | [6] | [7]

NNc1nc(-c2ccc(N)cc2)cs1
inactive: [1] | [2] | [4] | [5] | [12] | [6]

CCCC/C=C\CCCCCCCCCC=O
active: [6] 6.07 µM
inactive: [1] | [2] | [3] | [4]

CCCCCCC#CC(=O)OC
active: [3] 5.61 µM
inactive: [1] | [2] | [12] | [7]
